The text below walks through data of the OligoGym collection.
Also: reference of the scale not given here.

The target in the first experiment is PREB. The experiment is described as follows: pooled miR-30 sensor sort-seq; sequence = guide strand. The note with it: shRNA.
The sequence TTGTGGGGAATTTGCACTGTGA displayed a sensor-assay potency score (higher = more potent) of -0.563.
In turn, TTCTGCAGTGGATCGGAGCTAA showed a sensor-assay potency score (higher = more potent) of 0.0919.
The same measure, in the same setting: then TAAGGGTAGACTACCTAGGAAC, with -1.26; and TTCACTGACATCGAGGCAGGAG, with 0.301; and TTCGTGGGCTTTGAACTCCAGA, with -1.33.
AAAGTCTGTCTGCACCGCCTGC: the sensor-assay potency score (higher = more potent) is -1.08.
As for TTGATGTGCCTGGAAGCGCAGG, the sensor-assay potency score (higher = more potent) was -0.963.
The same measure, in the same setting: to TTGCACTGTGAAGAGTCGCAGG belongs -0.529; to TAAAGTCTGTCTGCACCGCCTG, -0.668.
Still for that read-out and setting: to TTGAACTCCAGAACCTTCTCCA belongs 0.863.
Consider ATCGGAGCTAAAGTCTGTCTGC, for which the sensor-assay potency score (higher = more potent) is -0.682.
With TTCTTTATGCCTGTCTTGGCGG, the sensor-assay potency score (higher = more potent) was -0.991.

The target of another experiment is PRKAR1B. Described as above. The note with it: shRNA.
Turning to TCCATCTTCAAACTGGACGGGC, the sensor-assay potency score (higher = more potent) is -0.749.
Turning to TTTCTCTCCATCTTCAAACTGG, the sensor-assay potency score (higher = more potent) is -0.327.
Sequence TACACCTCGGCACTCACGCCTC had a sensor-assay potency score (higher = more potent) of -1.12.
In turn, TTCCTTCTCCAGCTTCTCGAAG registered a sensor-assay potency score (higher = more potent) of -1.27.
Sequence TGCTGTATAACAGTCTCCCCAG showed a sensor-assay potency score (higher = more potent) of -0.318.
Same read-out and setting: to TTGATCAACGACATAGAAGTTG belongs -0.313.
Still for that read-out and setting: then TAACGCTGAATGTTCCTCTTGA, with 0.692; and TCTAGGATGGAGACCTTGCTGA, with -0.482.
AACTCCTCGTACATCTTGCGTT came in with a sensor-assay potency score (higher = more potent) of -1.1.
For the sequence TATAACAGTCTCCCCAGCGATG, the sensor-assay potency score (higher = more potent) was -1.57.
Turning to TTGCTGTATAACAGTCTCCCCA, the sensor-assay potency score (higher = more potent) is -0.886.
